“And” between values parts separate entries of the source, which are not always exact repeats. Identical values can stand only once. Screen size: about 17,000 compounds; about 1,100 (6.5%) were called active.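 Rule for the calls: active = z-score of -3 or lower, meaning strong loss of probe binding signal; inactive = the rest.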 Only a selection was taken, and actives are over-represented in it overall. Some compounds were tested as several samples or in several runs, with calls that do not always agree.
Molecular target: Insulin-degrading enzyme (Homo sapiens) (UniProt P14735)
Assay: exo-site inhibitors of human IDE, primary screen, biochemical, fluorescence anisotropy, probe displacement (AID 1259349);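 note: His-tagged human IDE residues 42-1019 made in E. coli with 30 nM FL-6b probe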
Conditions: purified IDE, FL-6b probe fluorescence polarization; at 20 µM; stronger effect = lower value

Sequence of Insulin-degrading enzyme (Homo sapiens) (P14735 42-1019 limits assumed): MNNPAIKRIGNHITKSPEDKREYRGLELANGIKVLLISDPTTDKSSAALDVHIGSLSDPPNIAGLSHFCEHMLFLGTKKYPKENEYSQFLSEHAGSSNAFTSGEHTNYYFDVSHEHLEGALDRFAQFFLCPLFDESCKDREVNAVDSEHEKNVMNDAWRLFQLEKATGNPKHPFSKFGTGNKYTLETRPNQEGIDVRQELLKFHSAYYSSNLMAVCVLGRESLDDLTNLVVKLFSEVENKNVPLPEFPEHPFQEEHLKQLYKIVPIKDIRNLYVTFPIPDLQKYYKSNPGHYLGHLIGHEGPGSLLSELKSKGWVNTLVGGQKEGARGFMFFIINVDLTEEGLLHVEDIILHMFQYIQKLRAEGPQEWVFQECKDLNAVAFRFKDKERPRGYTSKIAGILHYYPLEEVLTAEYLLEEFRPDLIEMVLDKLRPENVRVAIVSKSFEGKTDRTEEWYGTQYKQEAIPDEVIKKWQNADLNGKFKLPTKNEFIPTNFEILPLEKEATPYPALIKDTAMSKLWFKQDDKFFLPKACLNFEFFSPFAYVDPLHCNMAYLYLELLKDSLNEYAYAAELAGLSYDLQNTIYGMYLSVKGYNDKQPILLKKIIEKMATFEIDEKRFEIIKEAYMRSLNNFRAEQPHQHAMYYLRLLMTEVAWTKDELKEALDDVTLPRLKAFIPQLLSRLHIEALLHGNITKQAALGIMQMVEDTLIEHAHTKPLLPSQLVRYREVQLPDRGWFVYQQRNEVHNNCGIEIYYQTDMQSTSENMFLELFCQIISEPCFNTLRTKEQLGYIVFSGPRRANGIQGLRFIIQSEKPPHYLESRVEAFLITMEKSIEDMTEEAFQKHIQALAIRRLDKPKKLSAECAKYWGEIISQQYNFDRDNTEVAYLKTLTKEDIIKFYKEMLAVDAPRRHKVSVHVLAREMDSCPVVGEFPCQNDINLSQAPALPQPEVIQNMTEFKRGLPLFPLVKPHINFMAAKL

Compound | z-score
OC[C@H]1[C@H](c2ccc(-c3cccc(F)c3)cc2)[C@@H]2CN(Cc3cncnc3)CCCCN12 | 0.665 (inactive)
O=C(c1ccc(F)cc1)N1CC(=O)N2[C@H](CO)[C@H](c3ccc(-c4ccccc4F)cc3)[C@@H]2C1 | 0.797 (inactive)
CN(C)CC(=O)N1CC2(C1)[C@H](c1ccccc1)[C@H](CO)N2C(=O)C1CC1 | -1.06 (inactive)
CCC(=O)N1CCCCN2[C@H](CO)[C@@H](c3ccc(-c4cccnc4)cc3)[C@H]2C1 | 0.698 (inactive)
CCCNC(=O)C[C@@H]1CC[C@H]2[C@@H](COC[C@H](O)CN2C(=O)Nc2ccc(Cl)c(Cl)c2)O1 | -0.531 (inactive)
CC(=O)NC[C@H]1[C@H](c2ccccc2)[C@@H](CO)N1C(=O)Cc1cccnc1 | 5.37 (inactive)
OC[C@@H]1[C@H](c2ccc(C3=CCCC3)cc2)[C@H]2CN(Cc3ccncc3)CCCCN12 | 1.19 (inactive)
OC[C@@H]1[C@@H](c2ccc(-c3ccccc3F)cc2)[C@@H]2CN(Cc3cncnc3)CCCCN12 | -0.419 (inactive)
COCC(=O)Nc1ccc2c(c1)OC[C@@H](C)N(Cc1ccccc1C(=O)O)C[C@@H](C)[C@H](OC)CN(C)C2=O | 1.82 (inactive)
Cc1ccc(-c2ccc([C@H]3[C@H](CO)N4C(=O)CN(S(=O)(=O)c5cccc(F)c5)C[C@@H]34)cc2)cc1 | 1.91 (inactive)
Cc1cccc(-c2ccccc2[C@@H]2[C@H](C#N)N(c3ncc(-c4ccccc4)s3)[C@H]2CO)c1 | 4.05 (inactive)
CCCNC(=O)N1CC(=O)N2[C@@H](CO)[C@H](c3ccc(-c4ccc(C)cc4)cc3)[C@@H]2C1 | -1.44 (inactive)
COc1cccc(-c2ccc([C@@H]3[C@@H](C#N)N(C(=O)c4ccccn4)[C@H]3CO)cc2)c1 | -4.27 (active)
COc1ccccc1NC(=O)N1CC(=O)N2[C@H](C1)[C@H](c1ccc(C#Cc3ccccc3)cc1)[C@@H]2CO | -3.53 (active)
COc1ccc(S(=O)(=O)N2CCCCN3[C@@H](CO)[C@@H](c4ccc(C#CCC(C)C)cc4)[C@@H]3C2)cc1 | 4 (inactive)
CCC(=O)N1CCCCN2[C@H](C1)[C@@H](c1ccc(-c3ccc(F)cc3)cc1)[C@@H]2CO | 1.91 (inactive)
CCNC(=O)c1cc2c(c(-c3cccc(-c4cncnc4)c3)n1)[C@H](CCO)N(C(C)=O)C2 | -0.344 (inactive)
CCCC#Cc1ccc([C@H]2[C@@H](CO)N(C(=O)C3CC3)[C@H]2C#N)cc1 | 0.0113 (inactive)
O=C(c1cccc(F)c1)N1CC(=O)N2[C@H](C1)[C@@H](c1ccc(C#Cc3ccc(F)cc3)cc1)[C@@H]2CO | 2.4 (inactive)
O=C(Cc1ccccn1)N1CC(=O)N2[C@H](CO)[C@H](c3ccc(C#CCC4CCCC4)cc3)[C@@H]2C1 | 0.616 (inactive)
COCCNC(=O)C[C@H]1CC[C@@H]2[C@H](COc3ccc(NC(=O)Nc4cccc(F)c4)cc3C(=O)N2C)O1 | -0.769 (inactive)
COc1ccc2c3c([nH]c2c1)[C@@H](CO)N(Cc1ccncc1)CC31CN(C(=O)CN(C)C)C1 | -0.567 (inactive)
O=C(C1CC1)N1CCCCN2[C@H](CO)[C@H](c3ccc(-c4cccc(F)c4)cc3)[C@H]2C1 | -6.38 (active)

Compound | z-score
CN1C(=O)c2cc(NC(=O)Nc3ccccc3Cl)ccc2OC[C@H]2O[C@H](CC(=O)NCCCN3CCOCC3)CC[C@H]21 | -1.04 (inactive)
COc1ccccc1-c1ccc([C@@H]2[C@@H](CO)N3CCCCN(C(=O)c4ccncc4)C[C@@H]23)cc1 | -4.74 (active)
COc1ccc2c3c([nH]c2c1)[C@H](CO)N(C(=O)Nc1ccc(F)cc1)CC31CCN(CC2CCOCC2)CC1 | -0.0173 (inactive)
O=C(Cc1ccccn1)N[C@H]1CC[C@H](CCNS(=O)(=O)c2cccc(F)c2)O[C@@H]1CO | 0.0602 (inactive)
CC(C)C#Cc1ccc([C@H]2[C@@H](C#N)N(C(=O)CN(C)C)[C@H]2CO)cc1 | 0.732 (inactive)
Cc1noc(C)c1S(=O)(=O)N(C)C[C@H]1Oc2ccc(N(C)C)cc2C(=O)N([C@H](C)CO)C[C@@H]1C | -1.17 (inactive)
COc1cccc(C(=O)Nc2ccc3c(c2)C(=O)N(C)[C@H]2CC[C@H](CC(=O)N[C@@H](C)c4ccccc4)O[C@H]2CO3)c1 | -1.12 (inactive)
O=C(c1cccnc1)N1CC(=O)N2[C@H](CO)[C@@H](c3ccc(-c4ccc(F)cc4)cc3)[C@@H]2C1 | -1.03 (inactive)
COc1ccc(-c2ccc([C@@H]3[C@@H](CO)N4CCCCN(C(=O)NC(C)C)C[C@H]34)cc2)cc1 | -4.12 (active)
COc1ccc2c3c([nH]c2c1)[C@H](CO)N(Cc1ccccc1Cl)CC31CN(C(=O)C2CC2)C1 | -4.06 (active)
N#C[C@H]1[C@H](c2ccc(-c3ccccc3)cc2)[C@@H](CO)N1C(=O)Cc1ccccc1 | 1.03 (inactive)
COc1cccc(NC(=O)N2[C@@H]3CNC[C@H]2C3c2ccc(-c3ccncc3)cc2)c1 (some centres not stated) | 0.421 (inactive) and 0.471 (inactive)
Cn1cnc(S(=O)(=O)N2CCCCN3[C@H](CO)[C@@H](c4ccc(-c5ccc(F)cc5)cc4)[C@@H]3C2)c1 | 3.91 (inactive)
COc1ccc(-c2ccc([C@H]3[C@H]4CN(C(=O)c5ccc6c(c5)OCO6)CCCCN4[C@H]3CO)cc2)cc1 | 0.126 (inactive)
O=C(C[C@H]1CC[C@@H]2NC[C@H](O)COC[C@H]2O1)NCCN1CCCCC1 | -0.195 (inactive)
CO[C@H]1CN(C)C(=O)c2cc(NC(=O)NC(C)C)ccc2OC[C@H](C)N(C(=O)CN(C)C)C[C@H]1C | -0.369 (inactive)
COc1ccccc1C#Cc1ccc([C@@H]2[C@@H](CO)N(C(=O)C3CC3)[C@H]2C#N)cc1 | -8.33 (active)
COc1ccc(C#Cc2ccc([C@H]3[C@H]4CN(C(=O)c5cccnc5)CC(=O)N4[C@H]3CO)cc2)cc1 | -0.5 (inactive)
CC(C)(O)C#Cc1ccc([C@H]2[C@H]3CN(C(=O)c4ccncc4)CCCCN3[C@H]2CO)cc1 | 0.748 (inactive)
COc1ccc(-c2ccc(C3[C@@H]4CN(S(=O)(=O)c5cn(C)cn5)C[C@H]3N4)cc2)cc1 (some centres not stated) | 2.29 (inactive)
CCCC#Cc1ccc([C@H]2[C@H](CO)N3CCCCN(C(=O)c4ccc5c(c4)OCO5)C[C@@H]23)cc1 | 1.25 (inactive)
CO[C@@H]1CN(C)C(=O)c2cc(NS(=O)(=O)c3cccc(Cl)c3)ccc2OC[C@@H](C)NC[C@@H]1C | -0.0121 (inactive)
C[C@H]1CN([C@@H](C)CO)S(=O)(=O)c2ccc(C#CC3(O)CCCC3)cc2O[C@@H]1CN(C)C(=O)Nc1cccc(F)c1 | -0.533 (inactive)

Compound | z-score
N#C[C@@H]1[C@@H](c2ccccc2)[C@@H](CO)N1C(=O)Cc1ccccc1 | 0.975 (inactive)
O=C(c1ccncc1)N1CCCCN2[C@H](CO)[C@H](c3ccc(-c4ccccc4)cc3)[C@H]2C1 | -4.53 (active)
CN(C)CC#Cc1ccc([C@H]2[C@H](CO)N3CCCCN(CC4CC4)C[C@@H]23)cc1 | 3 (inactive)
COCC(=O)N1CC(=O)N2[C@H](C1)[C@@H](c1ccc(C#Cc3cccc(OC)c3)cc1)[C@@H]2CO | -5.09 (active)
O=C(c1cnccn1)N1CC(=O)N2[C@H](C1)[C@@H](c1ccc(C3=CCCCC3)cc1)[C@@H]2CO | 0.336 (inactive)
COc1cccc(S(=O)(=O)N2[C@@H]3CNC[C@H]2C3c2ccc(-c3ccccc3OC)cc2)c1 (some centres not stated) | -0.496 (inactive) and -4.13 (active)
Cc1cccc(-c2ccc(C3[C@H]4CNC[C@@H]3N4S(=O)(=O)c3ccccc3F)cc2)c1 (some centres not stated) | 5.33 (inactive) and 3.85 (inactive)
O=C(C1CCCCC1)N1CC(=O)N2[C@H](CO)[C@@H](c3ccc(-c4ccccc4F)cc3)[C@@H]2C1 | -3.81 (active)
COc1cccc(S(=O)(=O)Nc2ccc3c(c2)[C@@H]2C[C@@H](CC(=O)NC4CCCCC4)O[C@H](CO)[C@@H]2O3)c1 | -0.362 (inactive)
O=C(c1ccc(F)cc1)N1CCCCN2[C@@H](CO)[C@H](c3ccc(-c4ccccc4)cc3)[C@@H]2C1 | -0.452 (inactive)
O=C(CN1CCOCC1)N1CCCCN2[C@@H](CO)[C@H](c3ccc(-c4ccccc4)cc3)[C@@H]2C1 | -0.926 (inactive)
CCc1sc(N2[C@@H](C#N)[C@@H](c3ccccc3-c3ccccc3)[C@@H]2CO)nc1C | 1.04 (inactive)
Cn1cnc(S(=O)(=O)N2C[C@@H]3N[C@H](C2)C3c2ccc(-c3ccccc3F)cc2)c1 (some centres not stated) | 0.547 (inactive) and 0.421 (inactive)
COc1ccc(C#Cc2ccc([C@H]3[C@@H](CO)N4CCCCN(C(=O)Nc5ccccc5)C[C@H]34)cc2)cc1 | 4.38 (inactive)
CCCNC(=O)N1[C@@H]2CNC[C@H]1C2c1ccc(-c2ccccc2)cc1 (some centres not stated) | 0.774 (inactive) and 1.73 (inactive)
CC(=O)N1[C@@H](CO)[C@@H](c2ccccc2)[C@@H]1CN(C)C(=O)CN1CCOCC1 | 0.517 (inactive)
O=C(C1CCC1)N1CC(=O)N2[C@H](C1)[C@@H](c1ccc(-c3ccccc3F)cc1)[C@@H]2CO | -10.1 (active)
CC(C)C#Cc1ccc([C@H]2[C@H](CO)N3CCCCN(C(=O)c4ccc(F)cc4)C[C@@H]23)cc1 | 1.11 (inactive)
N#C[C@H]1[C@H](c2ccccc2)[C@@H](CO)N1C(=O)c1cccnc1 | 1.75 (inactive)
CN(C)C(=O)c1cccc(-c2ccc(C3[C@@H]4CN(S(=O)(=O)c5ccc(F)cc5)C[C@H]3N4)cc2)c1 (some centres not stated) | 4.34 (inactive) and 3.12 (inactive)
Cc1ccccc1-c1ccc([C@H]2[C@@H](CO)N3C(=O)CN(C(=O)c4ccncc4)C[C@H]23)cc1 | -10 (active)

From PubChem BioAssay AID1259349 (Broad Institute, 2017)
